# High-throughput results as filed in PubChem.
# Only some compounds are listed: those with a hit (about 11% of all), similar ones and a draw of the others.
# MCF10A rerep – A quantitative high throughput screen for small molecules that induce DNA re-replication in MCF 10a normal breast cells; MCF 10A DNA re-replication, Hoechst nuclear intensity, 48 h; Potency, µM (highest dose often 46.1 µM), inactives show at the top dose activity, positive = re-replication, usual class: activators; actives 2.9% (n = 350,000); also: potency is read from the fitted curve at half-maximal effect; % of control where 0% means no effect; nearly all actives have a fitted effect of over 50% in size
# IL1B secr inh – qHTS for Inhibitors of Inflammasome Signaling: IL-1-beta AlphaLISA Primary Screen; activity change, % at 57.5 µM; actives 4.7% (n = 360,000); THP-1 LPS/ATP IL-1B secretion, AlphaLISA, 16 h; active compounds read low; in the data active = activity change below about -50%; inconclusive = mostly about -30% to -49%; also: % is scaled to controls: 0 for no effect and ±100 for the full control effect
#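 THP-1 cells pretreated 1 hr with compounds (up to 57.5 uM final), then stimulated with LPS (250 ng/mL final) plus ATP (1.25 mM final); secreted IL-1B measured by AlphaLISA after 16 hr, decreased signal indicating inhibition.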
# RORgamma inh – qHTS for inhibitors of ROR gamma transcriptional activity | Nuclear receptor ROR-gamma (Mus musculus), P51450 | Potency, µM (titrated, usually from 53.6 µM), inactives show top-dose activity change, negative = inhibition, hits mostly inhibitors | actives 5.4% (n = 310,000) | AID 2551, 2010 | Drosophila S2 Gal4-RORgamma UAS-luciferase reporter, 20 h; also: potency is read from the fitted curve at half-maximal effect; % is scaled to controls: 0 for no effect and ±100 for the full control effect; nearly all actives have a fitted effect of over 60% in size
# Target sequence (P51450 whole entry, looked up, the tested form may be a part): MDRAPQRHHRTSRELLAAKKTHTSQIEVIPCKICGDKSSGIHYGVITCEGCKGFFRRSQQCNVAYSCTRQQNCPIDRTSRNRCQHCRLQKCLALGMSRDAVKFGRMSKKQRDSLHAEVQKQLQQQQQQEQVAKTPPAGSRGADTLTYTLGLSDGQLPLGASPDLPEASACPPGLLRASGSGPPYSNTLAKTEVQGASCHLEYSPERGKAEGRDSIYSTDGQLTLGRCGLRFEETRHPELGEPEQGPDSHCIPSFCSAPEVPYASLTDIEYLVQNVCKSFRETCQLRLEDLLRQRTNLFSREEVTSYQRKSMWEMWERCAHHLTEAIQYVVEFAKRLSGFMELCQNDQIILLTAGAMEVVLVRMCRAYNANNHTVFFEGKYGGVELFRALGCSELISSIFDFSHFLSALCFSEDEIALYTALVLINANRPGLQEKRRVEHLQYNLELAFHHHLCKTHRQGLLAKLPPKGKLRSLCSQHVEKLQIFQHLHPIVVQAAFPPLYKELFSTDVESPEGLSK
#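 Drosophila Schneider cells stably carrying a metallothionein-driven Gal4 DBD–ROR gamma fusion and a UAS-Photinus luciferase reporter were exposed to compound for 1 hr, then induced with copper sulfate (700 uM final) for 20 hr at ambient temperature before luminescence reading.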
# SW480 rerep – A quantitative high throughput screen for small molecules that induce DNA re-replication in SW480 colon adenocarcinoma cells. actives 1.8% (n = 340,000). Potency, µM (top dose mostly 46.1 µM), inactives show top-dose re-replication activation, usual class: activators. AID 624297, 2012. SW480 DNA re-replication, Hoechst DNA content imaging, 48 h; also: potency is read from the fitted curve at half-maximal effect; % of control where 0% means no effect; nearly all actives have a fitted effect of over 55% in size
#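 First, 250 cells per well were seeded. Next, compound or vehicle (23 nL) was pinned in, plates sat 48 hr at 37 C. Finally Hoechst was added for 40 min before fluorescence scanning.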
# VP16 counter – VP16 counterscreen qHTS for inhibitors of ROR gamma transcriptional activity; AID 2546, 2010; Potency, µM (series often up to 53.6 µM), for the others: at the highest dose activity, negative = inhibition, actives largely listed as inhibitors; Drosophila S2 Gal4-VP16 UAS-luciferase, luminescence, 20 h; actives 3.5% (n = 310,000);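 also: Gal4-VP16 expression switched on by copper sulfate through the metallothionein promoter; potency is read from the fitted curve at half-maximal effect; % is scaled to controls: 0 for no effect and ±100 for the full control effect; nearly all actives have a fitted effect of over 50% in size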
# * marks the source's active call; other numbers are inactive results; ? = inconclusive; nt = no result given; [ ] = dose if it differs, or a comment. Unless noted, calls follow the shape of the dose curve; as a rule, active = well fitted curve in the direction sought with a large enough effect; inconclusive = small, poorly fitted or top-dose-only effect, or another doubt; inactive = no such curve, though single readings can be large; an effect the other way counts as inactive or inconclusive.
SMILES,MCF10A rerep,IL1B secr inh,RORgamma inh,SW480 rerep,VP16 counter
O=C1/C(=C\c2ccc3c(c2)OCO3)CCC/C1=C/c1ccc2c(c1)OCO2,11.6µM*,-16.4,-27.7%,-2.3%,-7.7%
CNc1ccc(C(=O)c2ccccc2C(=O)O)cc1[N+](=O)[O-],-4.3%,-16.2,-3.1%,1.1%,7.0%
CN(C)c1ccc(-c2nc3cnccn3c2Nc2ccc3c(c2)OCCO3)cc1,18.4µM*,2.6,0.5%,-17.8%,-10.2%
COc1ccc(/C=C/C(=O)NCc2cccnc2)cc1,-4.2%,20.8,21.4%,-2.9%,-0.5%
Cn1cccc1C(=O)N1CCC2(CC1)CCN(c1cccc(-c3ccccc3)c1)CC2,nt,nt,9.3%,nt,1.8%
CC(=O)N1CCN(c2ccc(Oc3ccc([N+](=O)[O-])c(C(F)(F)F)c3)cc2)CC1,?,-82.5*,?,8.3%,7.08µM*
CN(Cc1ccccc1)Cc1cc(=O)oc2ccc3ccccc3c12,nt,30.7,nt,nt,nt
CC(=O)OC[C@@H]1O[C@H](C/C=N\O[C@@H](C)c2cc(-c3c(C)cc(C)cc3C)no2)C=C[C@@H]1OC(C)=O,nt,nt,5.2%[10 µM],nt,1.2%[10 µM]
Nc1[nH]c(C(=O)c2ccccc2)c(-c2c(F)cccc2F)c1C(=O)c1ccc(Cl)c(Cl)c1,nt,-18.1,nt,nt,nt
O=C(Nc1ncc(Cc2ccccc2Cl)s1)c1ccc(-c2cccc([N+](=O)[O-])c2)o1,0.4%,-12.4,5.01µM*,-14.3%,?
Nc1ccc(C(=O)N/N=C2\CCCc3c2[nH]c2ccccc32)cc1,13.4%,-21.6,?,6.2%,?
Cc1ccc(CN2CC(N3CCCC3)CS2(=O)=O)cc1 (configuration not stated),nt,3.8,nt,nt,nt
Cn1c(Cc2c[nH]c3ccccc23)n[nH]c1=S,4.7%,26.4,-19.2%,-0.9%,6.1%
C[C@@H]1C(=O)O[C@@H]2C[C@]34[C@H]5C[C@@H](C(C)(C)C)[C@@]36[C@@H](OC(=O)[C@@H]6O)O[C@@]4(C(=O)O5)[C@@]12O,nt,nt,-1.8%[16.9 µM],nt,3.5%[17 µM]
O=C(O)C(CCc1ccccc1)N1C(=O)c2ccccc2C1=O (configuration not stated),-0.1%,16.7,nt,2.7%,nt
CC(C)C(=O)NC(=S)Nc1ccccn1,0.8%,-6.7,12.6µM*,0.6%,?
COC(=O)N(C)C[C@@H]1OCc2cnnn2CCCC(=O)N([C@H](C)CO)C[C@@H]1C,nt,10.8,nt,nt,nt
NC(CCc1ccccc1)c1csc(NC(=O)Nc2ccccc2Oc2ccccc2)n1 (configuration not stated),nt,-79.3*,nt,nt,nt
COC(=O)c1[nH]c2c(c1C)C(=O)CC(c1cc(OC)ccc1OC)C2 (configuration not stated),8.2µM*,40.8,14.9%,?,-0.5%
Cc1ccc2nc(SCC(=O)c3ccc(O)cc3O)[nH]c2c1,?,78.9,-94.2%,-24.3%,3.16µM*
Cc1ccc(Cl)cc1NC(=S)N(Cc1cccnc1)Cc1ccccc1Cl,17.1%,-6.6,?,-0.5%,25.1µM*
Cc1cc(SCc2cccc(C(F)(F)F)c2)nc(=O)[nH]1,?,7.1,19.0%,-2.1%,-16.2%
COc1ccc(-c2cc(C3CCN(Cc4cccc(C(F)(F)F)c4)CC3)[nH]n2)cc1,?,-99.9*,-42.2%,?,-26.6%
O=C(CCS(=O)(=O)c1ccccc1)N(CCCN1CCOCC1)c1nc2c(F)cccc2s1,13µM*,-107.1*,nt,23.1µM*,nt
COC(=O)C[C@H]1C=C[C@H](NS(=O)(=O)c2cn(C)cn2)[C@@H](CO)O1,nt,31.4,nt,nt,nt
SMILES,MCF10A rerep,IL1B secr inh,RORgamma inh,SW480 rerep,VP16 counter
CN(NC(=O)Nc1ccc(Cl)cc1)c1c(Cl)c(Cl)nn1C,?,0.0,2.8%,-5.6%,4.5%
CC=C1OC(n2cnc3c(N)ncnc32)C(O)C1O (configuration not stated),nt,21.3,nt,nt,nt
Cc1cc(C)c2c(c1)/C(=N/Nc1ccc(S(N)(=O)=O)cc1[N+](=O)[O-])CCC2,2.31µM*,26.3,-2.9%,-7.0%,17.3%
COc1ccc(OC)c(NS(=O)(=O)c2ccc3[nH]c(=O)[nH]c3c2)c1,nt,26.9,nt,nt,nt
CCn1c(=NC(=O)CCS(=O)(=O)c2ccccc2)sc2cccc(OC)c21,10.7%,0.0,-10.7%,12.5%,15.8µM*
CCOC(=O)CSc1nc(C)c(C(C)=O)cc1C(N)=O,0.4%,-57.3*,4.2%,-0.7%,1.6%
CC(C)(C)CC(C)(C)c1ccc(O)c(-n2nc3ccccc3n2)c1,26.6µM*,nt,-8.5%,1.6%,-4.7%
O=Cc1cn(CC(O)Cn2cc(C=O)c3ccccc32)c2ccccc12,-6.6%,28.7,-21.1%,0.9%,-8.6%
NC(=O)C(=O)NN=C1C2CC3CC(C2)CC1C3,20.7%,9.4,-14.8%,-3.7%,6.8%
CCC(=O)Nc1nnc(-c2ccc(OC)cc2)o1,2.9%,1.7,?,-0.5%,11.2µM*
CCC(SC1=N/C(=C/c2ccccc2)C(=O)N1c1ccccc1)C(=O)Nc1cc(C)on1 (configuration not stated),28.4%,-15.6,-7.6%,?,-12.5%
Fc1cccc(/C=N/Nc2nncc3ccccc23)c1,-0.6%,-5.9,1.26µM*,-59.2%,10µM*
C#CCOc1ccc(C(=O)N(C)c2ccccc2I)cc1,nt,nt,-1.4%,nt,-1.0%
COc1ccccc1Oc1ccc(N/C=C/C(=O)c2ccco2)cc1,10.7%,-52.0*,?,-2.9%,-2.2%[10 µM]
CC(C)c1ccc(NC(=O)Cc2ccc(NC3=NC4CS(=O)(=O)CC4S3)cc2)cc1 (configuration not stated),-0.4%,27.3,7.1%,-16.5%,-1.1%
CNc1nc(-c2ccoc2)nc2ccccc12,nt,nt,?,nt,-8.1%
Cc1cc(C(=O)NC2CCCc3c2cnn3-c2ccccc2F)nc(C)n1 (configuration not stated),8.1%,-13.5,-1.1%,-5.1%,-9.2%
CCOc1ccc(-n2c(-c3ccccc3)c[nH]c2=S)cc1,-25.4%,22.7,2µM*,-10.3%,5.62µM*
Cc1cc2nc(-c3ccc(F)cc3)c(CC(C)(C)C)n2c(C)c1Br,nt,42.4,nt,nt,nt
Cc1cccc(/C=N/NC(=O)c2c(-c3ccccc3)noc2C)c1O,8.1%,134.7,3.98µM*,?,6.31µM*
COc1ccc(CNC(C)CCc2ccccc2)cc1 (configuration not stated),-1.8%,-8.3,nt,-2.1%,nt
CCCCNC(=O)CSc1nc2ccc(N3CCOCC3)cc2c(=O)n1CCc1ccccc1,5.3%,20.7,7.94µM*,-3.1%,7.94µM*
CCCCNC(=S)N/N=C/c1ccccc1F,7.4%,-6.2,2.51µM*,-1.7%,3.16µM*
CN(C(=S)NC(=O)c1ccccc1)C1CCCCC1,2.5%,-18.4,1.12µM*,13.8%,1.26µM*
CCOc1ccc(C(CN2CCOCC2)C(C)=O)cc1OC (configuration not stated),nt,-116.6*,nt,nt,nt
CN1CCN(CCC(=O)N/N=C/c2cc([N+](=O)[O-])ccc2O)CC1,?,18.3,?,-0.3%,?
